Screening data as filed in PubChem BioAssay.
FH mod: Identification of activators of human fumarate hydratase by quantitative high-throughput screening; 54,000 tested, 0.22% active; Fumarate hydratase, mitochondrial (Homo sapiens), P07954; FH coupled MDH/diaphorase resazurin fluorescence, 15 min; Potency, µM (series often up to 79.9 µM), most hits filed as inhibitors; further: the screen sought activators but most active calls are inhibition curves; nearly all actives have a fitted effect of over 45% in size
GALC G270D act: enhancers of human galactocerebrosidase G270D mutant activity in cells. P54803. 145M-Twi-hGALC-G270D cells, HMU-beta-Gal fluorescence, 48 h. Potency, µM (doses to about 57.5 µM), usual class: activators. 45,000 tested, 0.1% active. AID 1159614; further: nearly all actives have a fitted effect of over 65% in size
Target sequence (P54803 whole entry G286D): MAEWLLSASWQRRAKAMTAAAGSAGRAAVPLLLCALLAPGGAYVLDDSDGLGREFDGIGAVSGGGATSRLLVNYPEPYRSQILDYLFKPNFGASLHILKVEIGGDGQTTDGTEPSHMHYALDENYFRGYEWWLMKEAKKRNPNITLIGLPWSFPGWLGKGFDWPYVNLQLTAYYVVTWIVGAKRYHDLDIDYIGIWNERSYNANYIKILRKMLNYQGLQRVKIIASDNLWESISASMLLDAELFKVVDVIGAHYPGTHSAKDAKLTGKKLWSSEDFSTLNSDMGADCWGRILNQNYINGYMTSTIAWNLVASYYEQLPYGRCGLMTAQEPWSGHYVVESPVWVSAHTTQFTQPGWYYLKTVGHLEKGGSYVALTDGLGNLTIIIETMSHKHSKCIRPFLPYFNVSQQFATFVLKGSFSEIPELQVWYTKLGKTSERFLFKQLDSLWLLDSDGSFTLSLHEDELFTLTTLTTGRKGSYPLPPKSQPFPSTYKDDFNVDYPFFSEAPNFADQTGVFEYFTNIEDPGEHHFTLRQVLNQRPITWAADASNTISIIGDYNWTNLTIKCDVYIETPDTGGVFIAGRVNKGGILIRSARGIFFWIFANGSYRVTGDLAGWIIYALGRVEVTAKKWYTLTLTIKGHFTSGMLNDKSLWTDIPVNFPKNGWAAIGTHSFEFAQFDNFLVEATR
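qHTS, 1536-well; 145M-Twi-hGALC-G270D cells (WT line also made) in DMEM/F12 + 10% FBS; compound incubation on live cells; HMU-β-gal 0.1 mM final, pH 5.2, NaTC; carbonate stop; fluorescence increase = enhanced residual activity.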
NTMT1 inh: inhibitors of human N-terminal methyltransferase NTMT1; Q9BV86; AID 1645870; 59,000 tested, 2.5% active; NTMT1 MTase-Glo SAH luminescence, purified enzyme; Potency, µM (top dose mostly 114 µM), most hits filed as inhibitors; further: nearly all actives have a fitted effect of over 65% in size
DYRK1A inh-1: blocks recombinant human DYRK1A kinase activity | recombinant DYRK1A, Kinase-Glo ATP depletion luminescence | AID 2705 | 100 tested, 80% active | shares compounds with NTMT1 inh | Potency, µM (top dose mostly 76.9 µM), hits mostly inhibitors
CLK4 inh-1: inhibits human CLK4 kinase in Kinase-Glo confirmation; Potency, µM (top dose mostly 76.9 µM), usual class: inhibitors; recombinant Clk4, Kinase-Glo ATP luminescence, 4.5 h; shares compounds with NTMT1 inh; 90 tested, 90% active
CLK4 inh-2: CLK4 kinase inhibition, SAR round 2; 65 tested, 100% active; AID 504421; Reaction Biology kinase assay, 10 uM ATP; Potency, µM, most hits filed as inhibitors; shares compounds with NTMT1 inh; calls by dose curve
DYRK1A inh-2: inhibitors of human DYRK1A kinase; AID 504424; Reaction Biology kinase assay, 10 uM ATP; Potency, µM, usual class: inhibitors; shares compounds with NTMT1 inh; 65 tested, 90% active;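 active means compounds that showed inhibition of Dyrk1a and received a fitted potency; inactive means compounds that showed no inhibition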
CLK2 inh: inhibitors of human CLK2 kinase | shares compounds with NTMT1 inh | Reaction Biology kinase assay, 10 uM ATP | Potency, µM, most hits filed as inhibitors | 65 tested, 90% active;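 active means compound that inhibits Clk2 kinase in the dose series, with an IC50 potency reported; inactive means no inhibition seen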
CLK3 RBC: CLK3 kinase inhibition | shares compounds with NTMT1 inh | recombinant CLK3 kinase assay, 10 uM ATP | Potency, µM, actives largely listed as inhibitors | 65 tested, 40% active | AID 504428;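 active means compounds that inhibited Clk3 enough in the ten-dose series to give a half-maximal potency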
DYRK1B inh: DYRK1B kinase inhibition; shares compounds with NTMT1 inh; Recombinant Dyrk1b kinase assay, 10 uM ATP; Potency, µM, usual class: inhibitors; 65 tested, 80% active; AID 504429;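 active means compounds whose dose response shows an inhibitor phenotype against the kinase Dyrk1b; inactive means compounds showing no inhibitor phenotype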
CLK1 inh: blocks human CLK1 kinase activity | shares compounds with NTMT1 inh | Potency, µM, usual class: inhibitors | 65 tested, 90% active | recombinant Clk1 kinase assay, 10 uM ATP;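 active means compounds that block the splicing kinase Clk1 enough to give a fitted half-inhibition concentration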
NNMT inh: human NNMT inhibition, NTMT1 counter-screen | Potency, µM (series often up to 57.1 µM), most hits filed as inhibitors | AID 1645878 | shares compounds with NTMT1 inh | 120 tested, 10% active | NNMT MTase-Glo luminescence, SAH detection
A number is an active result; i = inactive; ? = inconclusive; nt = no result given; ! = a repeat was not active; [ ] = remark or other dose. The entries come from a sample that favours hits as a whole. Unless noted, the call rests on the fitted dose curve; in most records, active means well fitted curve in the direction sought with a large enough effect; inconclusive means small, poorly fitted or top-dose-only effect, or another doubt; inactive means no such curve, though single readings can be large; an effect the other way counts as inactive or inconclusive.

SMILES	FH mod	GALC G270D act	NTMT1 inh	others
COc1cccc(NS(=O)(=O)c2ccc(C)cc2)c1C(=O)Nc1nc(-c2ccccc2)cs1	nt	nt	i
Cc1ccc(S(=O)(=O)c2nc(-c3ccco3)oc2SCC(=O)c2ccc(Cl)cc2)cc1	i	i	i
CSCC[C@H](NC(=O)[C@H](CCSC)NC(=O)CNC(=O)[C@H](Cc1ccc(O)cc1)NC(=O)[C@H](Cc1ccccc1)NC(=O)[C@H](CCCN=C(N)N)NC(=O)[C@H](CC(=O)O)NC(=O)[C@@H]1CCCN1C(=O)[C@H](CC(=O)O)NC(=O)[C@@H]1CCCN1C(=O)[C@@H]1CCCN1C(=O)[C@@H](N)CC(=O)O)C(N)=O	i	nt	i[12.6 µM]
CNC(=O)Cn1cc(-c2ccc3c(c2)C(F)CC32NC(=O)N(CC(=O)N(Cc3ccc(F)cc3)C(C)C(F)(F)F)C2=O)cn1 (stereo unspecified)	nt	nt	i
NC(=O)c1cccc(-c2cc(OC(=O)NC3CCCCC3)ccc2O)c1	i	nt	?	NNMT inh=i
CN(C)CCCNc1ncnc2ccc(-c3ccc4c(c3)OCO4)cc12	nt	nt	?	CLK4 inh-1=1µM
O=c1c2ccccc2nc2sc(Nc3cccc(Br)c3)nn12	nt	nt	i
CC(C)c1cc2c(c(O)c1O)[C@@]13CCCC(C)(C)[C@@H]1[C@H](OC3=O)C2=O	?	nt	i	NNMT inh=?
CCN(C(=O)c1cc2cc3ccc(OC)cc3nc2o1)c1cccc(C)c1	?	i	i
Cc1ccsc1CN(C)c1ncnc2ccc(-c3ccc([C@@H](C)O)o3)cc12	nt	nt	8.9µM!	CLK4 inh-1=0.16µM
CCN(CC)CCCn1c(-c2ccccc2)nc2c(NCc3ccccc3)nc(C)nc21	nt	nt	i
Cc1cc(=O)oc2cc(OCC(=O)Nc3ccc(O)c(C(=O)O)c3)ccc12	i	i	i
CCOc1ccc(CCNC(=O)C2=C(C)OCCO2)cc1OCC	nt	nt	i
Cc1ccc(-c2nc3ccccc3s2)cc1NC(=O)c1ccc(-c2cccc(Cl)c2)o1	nt	nt	i
CN[C@@H]1[C@@H](O)[C@@H](O[C@@H]2[C@@H](O)[C@H](O[C@H]3O[C@@H]([C@@H](C)NC)CC[C@H]3N)[C@@H](N)C[C@H]2N)OC[C@]1(C)O	i	nt	i
c1nc(NCC2CCCCC2)c2cc(-c3ccc4c(c3)OCO4)ccc2n1	nt	nt	?	CLK4 inh-1=0.073µM;CLK4 inh-2=0.15;DYRK1A inh-2=0.19µM;CLK2 inh=0.86µM;CLK3 RBC=5.3µM;DYRK1B inh=1.1µM;CLK1 inh=0.51µM
Cc1cc2nn(-c3ccccc3)nc2cc1NC(=O)Cc1ccc(Cl)cc1	i	i	i
Cc1[nH]c(/C=C2\C(=O)Nc3ccc(S(=O)(=O)N(C)c4cccc(Cl)c4)cc32)c(C)c1C(=O)N1CCN(C)CC1	i	nt	i
COc1ccc(-c2nn(-c3ccc(F)cc3)c3c2cnc2cc4c(cc23)OCO4)cc1	i	i	i
C=CCNC1=C2C[C@@H](C)C[C@H](OC)[C@@H](O)[C@@H](C)C=C(C)[C@H](OC(N)=O)[C@@H](OC)C=CC=C(C)C(=O)NC(=CC1=O)C2=O	i	nt	i
CCOC(=O)c1ccoc1-c1ccc2ncnc(NCCc3cnc[nH]3)c2c1	nt	nt	i	DYRK1A inh-1=?
Cc1nc(CNc2ncnc3ccc(-c4sc(C)nc4C)cc23)cs1	nt	nt	?	DYRK1A inh-1=8.2µM
CN(CC1CCCCC1)c1ncnc2ccc(-c3ccc4c(c3)OCO4)cc12	nt	nt	nt	CLK4 inh-1=0.058µM
COc1ccc(/C=C(\C)C2Nc3cccc4cccc(c34)N2)cc1	nt	nt	i
CCc1ccc(C(=O)c2cn(CC(=O)Nc3cc(OC)cc(OC)c3)c3ccc(CC)cc3c2=O)cc1	i	i	i
SMILES	FH mod	GALC G270D act	NTMT1 inh	others
Cc1ccc(CN(C)c2ncnc3ccc(-c4ccc(C(=O)O)o4)cc23)o1	nt	nt	i	CLK4 inh-1=0.52µM
O=C(Nc1cc(Oc2cc(F)c(NC(=O)C3(C(=O)Nc4ccc(F)cc4)CC3)cc2F)ccn1)C1CC1	i	nt	i
NC(=O)c1cccc(-c2cnc3c(O)ccc(C(=O)O)c3c2)c1	nt	nt	i
Cc1nc(CNc2ncnc3ccc(-c4ccoc4C)cc23)cs1	nt	nt	i	DYRK1A inh-1=7.3µM
Clc1ccc2ncc(-c3cccc(NC4CCNC4)n3)n2c1 (stereo unspecified)	i	nt	?
Cc1ccc(-c2ccc(=O)n(CC(=O)NCCc3ccc(O)cc3)n2)cc1	nt	nt	i
Cc1ccc(CNc2ncnc3ccc(-c4ccoc4)cc23)o1	nt	nt	i	DYRK1A inh-1=6.5µM
CC(O)c1ccc(-c2ccc3ncnc(NCCc4cnc[nH]4)c3c2)o1 (stereo unspecified)	nt	nt	?	CLK4 inh-1=1.5µM
CCOC(=O)C1CCN(C(=O)C(C)(C)NC(=O)Nc2ccc(C#N)cc2)CC1	nt	nt	i
COc1cccc(-c2ccc3ncnc(NCc4cccs4)c3c2)c1	nt	nt	i	DYRK1A inh-1=7.3µM
c1coc(CNc2ncnc3ccc(-c4ccc5c(c4)OCO5)cc23)c1	nt	nt	nt	CLK4 inh-1=0.037µM;CLK4 inh-2=0.079;DYRK1A inh-2=0.084µM;CLK2 inh=0.3µM;CLK3 RBC=2.6µM;DYRK1B inh=0.53µM;CLK1 inh=0.19µM
